For 87 molecules, activation factor and activity change, negative = activation results are on record in PubChem BioAssay AID434970 (Sanford-Burnham Center for Chemical Genomics, 2010).

Each structure is given as a SMILES string. In all, about 11,000 compounds went through this assay and about 310 (2.8%) were called active. No stated cut-off is given here; in the data, active means activity change below about -85%; inactive means the rest. Many of the other results were omitted from the sample, so actives are more common in it than they were.

This test deals with intestinal alkaline phosphatase [Mus musculus]. The test can be described thus: mouse intestinal phosphatase enzyme activation – biochemical, luminescence, single concentration, confirmation (AID 434970). Particulars: purified mouse IAP, CDP-Star luminescence, 30 min, at 10 µM; activation factor: measured here: IAP activation factor, stronger effect = higher value; activity change, negative = activation: stronger effect = lower value.
`Cc1ccc2c(c1)c(C)c(C)n2CC(O)CN1CCOCC1` (centres undefined): the activation factor was found to be 0.95 and the activity change, negative = activation was 5% (inactive).
The corresponding values for `CCSc1nnc(NC(=O)CCNS(=O)(=O)c2cc(Br)cnc2N)s1` are 0.825 and 17.4% (inactive).
The corresponding values for `COc1ccc(N2CCN(CCCNC(=O)Nc3ccccc3)CC2)cc1` are 1.16 and -16.2% (inactive).
The corresponding values for `CCCOc1ccc(Oc2cc(C)nc(SC)n2)nn1` are 1.01 and -1% (inactive).
In the case of `O=C(CCn1cnc2ccccc2c1=O)Nc1cccc(Cl)c1`, the activation factor amounted to 1.01 and the activity change, negative = activation was -1.4% (inactive).
The corresponding values for `O=C(NCC1CCN(Cc2ccccc2Cl)CC1)Nc1cccc(Cl)c1` are 1.77 and -77.5% (inactive).
The corresponding values for `O=C(Nc1cccn(Cc2ccccc2)c1=O)NC1CCCCC1` are 0.945 and 5.5% (inactive).
As for `CCc1ccccc1NC(=S)NC1CC2CCCC(C1)N2Cc1cccs1` (centres undefined), the activation factor was determined as 1.01 and the activity change, negative = activation is -0.9% (inactive).
Consider `Cc1cc(C)c2c(-n3cccc3)c(C(=O)NNS(=O)(=O)c3ccc(Br)cc3)sc2n1`, for which the activation factor came to 0.865 and the activity change, negative = activation was 13.5% (inactive).
The corresponding values for `Cc1ccc(N/C(N)=N/c2nc(C)cc(N3CCCCC3)n2)c(C)c1` are 4.22 and -322% (active).
The corresponding values for `Cc1cc(NC(=O)Nc2cc(C)nn2-c2ccccc2)n(-c2ccccc2)n1` are 0.992 and 0.75% (inactive).
The corresponding values for `CCOC(=O)CN(C(=O)CN1CCC(n2nnc3cc(C)ccc32)CC1)c1ccccc1` are 0.982 and 1.8% (inactive).
For `Cc1c(Cl)cccc1NC(=S)NCc1ccccc1`, the activation factor turned out to be 1.04 and the activity change, negative = activation is -4% (inactive).
The corresponding values for `C#CCOCCOCCOCCNc1nc(N2CCN(C(=O)[C@H](Cc3cc4ccccc4[nH]3)n3cc([C@@H](N)CC(C)C)nn3)CC2)nc(N2CCN(C(=O)[C@H](Cc3cc4ccccc4[nH]3)n3cc([C@@H](N)CC(C)C)nn3)CC2)n1` are 1.61 and -60.9% (inactive).
The corresponding values for `O=C(O)c1ccccc1NC(=S)NC(NC(=O)c1ccccc1[N+](=O)[O-])C(Cl)(Cl)Cl` (centres undefined) are 0.83 and 17% (inactive).
The corresponding values for `CC(O)[C@H](NC(=O)C1(c2ccccc2)CCN(C(=O)OC(C)(C)C)CC1)C(=O)O` (some centres undefined) are 1.15 and -15.3% (inactive).
On to `CCC1CCCCN1CCCNC(=O)CNC(=O)Cn1ccc2ccccc2c1=O` (centres undefined), for which the activation factor amounted to 0.926 and the activity change, negative = activation is 7.35% (inactive).
The corresponding values for `O=C(NC[C@@H]1CC[C@@H](Cc2ccc(-c3ccccc3)cc2)O1)Nc1ccc(Br)cc1` are 4.1 and -310% (active).
Consider `O=C(Nc1ccc(F)cc1)Nc1csc2ccccc12`, for which the activation factor worked out at 1.94 and the activity change, negative = activation is -93.7% (inactive).
The corresponding values for `Fc1cc(NC(=S)NCc2ccc(CNC(=S)Nc3ccc(Cl)c(F)c3)cc2)ccc1Cl` are 1.44 and -44.1% (inactive).
The corresponding values for `COC(=O)c1sccc1NC(=O)c1cc(OC)cc(OC)c1` are 0.928 and 7.2% (inactive).
The corresponding values for `OCCCn1c(-c2ccccc2)n[nH]c1=S` are 1.02 and -1.9% (inactive).
As for `C#CCOCCOCCOCCNc1nc(N2CCN(C(=O)CCCCCCCCCCNC(=O)[C@H]([C@@H](C)CC)n3cc(CCCCCN)nn3)CC2)nc(N2CCN(C(=O)CCCCCCCCCCNC(=O)[C@H]([C@@H](C)CC)n3cc(CCCCN=C(N)N)nn3)CC2)n1`, the activation factor was found to be 15.6 and the activity change, negative = activation is -1460% (active).
The corresponding values for `Cc1cc(C)cc(NC(=S)NCCN(C2CCCCC2)C2CCCC2)c1` are 1.28 and -28.3% (inactive).
The corresponding values for `NC(=O)CSc1nnc(-c2ccncc2)n1CCc1ccccc1` are 1.05 and -5.05% (inactive).
The corresponding values for `Cc1ccc2c(Cl)c(C(=O)Nc3cc(C)on3)sc2c1` are 0.873 and 12.6% (inactive).
Turning to `CCOC(=O)c1ccc(NC(=O)NC2CC3CCC(C2)N3Cc2nnnn2C(C)(C)C)cc1` (centres undefined), the activation factor came to 1.46 and the activity change, negative = activation is -45.8% (inactive).
Take `Cc1ccc(NC(=O)CS(=O)CC(=O)NCC2CCCO2)cc1` (centres undefined): the activation factor was 1.07 and the activity change, negative = activation was -6.55% (inactive).
Take `CN1CCN(NC(=O)Nc2cc(Cl)cc(Cl)c2)CC1`: the activation factor turned out to be 2.2 and the activity change, negative = activation is -120% (active).
With `CCCCCOc1ccc(C(=O)CCC(=O)NNC(=O)c2ccncc2)cc1`, the activation factor is 3.52 and the activity change, negative = activation is -252% (active).
The corresponding values for `Cc1ccc(C)c(N(C)C(=O)c2coc(=O)c3ccccc23)c1` are 0.967 and 3.3% (inactive).
Take `Cc1onc(-c2ccccc2)c1C(=O)Nc1nc2c(s1)C(=O)CC(C)(C)C2`: the activation factor was determined as 0.877 and the activity change, negative = activation was 12.2% (inactive).
The corresponding values for `COc1ccc(NC(=O)C2CCCN2c2ccc(OC)c(OC)c2)cc1OC` (centres undefined) are 1.14 and -14.2% (inactive).
The corresponding values for `CCOC(=O)C1(C)/C(=N/Nc2ccccc2Cl)C(=O)C(=O)N1c1ccccc1` (centres undefined) are 0.886 and 11.4% (inactive).
The corresponding values for `O=C(NCC1CCN(Cc2ccccc2F)CC1)Nc1cccc(Br)c1` are 2.05 and -105% (active).
On to `CC(=O)c1cccc(NC(=O)NC2CC3CCCC(C2)N3CC(C)C)c1` (centres undefined), for which the activation factor worked out at 1.22 and the activity change, negative = activation was -21.6% (inactive).
The corresponding values for `FC(F)Sc1ccc(NC(=S)NC2CCC(NC(=S)Nc3ccc(SC(F)F)cc3)CC2)cc1` (centres undefined) are 2.35 and -135% (active).
The corresponding values for `O=S1(=O)CC(O)C(Nc2ccccc2)C1` (centres undefined) are 0.942 and 5.85% (inactive).
For the molecule `Cc1nc(CC(=O)Nc2nc(-c3ccccc3)cs2)cs1`, the activation factor amounted to 0.961 and the activity change, negative = activation was 3.9% (inactive).
`CCc1ccc(NC(=O)Nc2ccc3c(c2)N(C)C(=O)CS3)cc1`: the activation factor was 2.14 and the activity change, negative = activation was -114% (active).
Regarding `Nc1ncnc2c1ncn2[C@@H]1O[C@H](CNS(=O)(=O)c2cc(S(=O)(=O)c3ccccc3)cs2)[C@@H](O)[C@H]1O`, the activation factor was 1.08 and the activity change, negative = activation is -7.65% (inactive).
The corresponding values for `O=C(Nc1ccc2c(c1)nc1n2CCOC1)c1ccco1` are 1.29 and -29.5% (inactive).
The corresponding values for `CC1(C)Cc2noc(N)c2C(C)(C)N1OC(=O)c1cccs1` are 1.04 and -3.75% (inactive).
The corresponding values for `C=CCC1[C@H](C)[C@H]2[C@@H]3CC[C@@H](C3)[C@H]2CN1S(=O)(=O)c1ccc(C)cc1` (some centres undefined) are 1.12 and -11.8% (inactive).
For the molecule `CSc1nc(Oc2ccc(=O)n(C)n2)nc(N(C)C)n1`, the activation factor is 1.07 and the activity change, negative = activation was -6.65% (inactive).
As for `C[C@H](CO)N1C[C@H](C)[C@@H](CN(C)S(=O)(=O)c2ccc(F)cc2)Oc2ccc(NC(=O)NC3CCCCC3)cc2C1=O`, the activation factor was determined as 2.2 and the activity change, negative = activation is -120% (active).
The corresponding values for `CCOP(=O)(OCC)C(NC(=O)Nc1ccc(C)c(Cl)c1)c1ccccc1` (centres undefined) are 2.59 and -159% (active).
The corresponding values for `COc1ccccc1C(=O)NCCN1CCN(C(=O)c2ccccc2OC)CC1` are 1.1 and -10.1% (inactive).
The corresponding values for `CCOC(=O)C1=CN(Cc2cccc(F)c2)S(=O)(=O)N(CC)C1c1ccc(F)c(Cl)c1` (centres undefined) are 1.1 and -9.9% (inactive).
Take `CC1CCN(C(c2cccs2)c2nnnn2Cc2ccccc2)CC1` (centres undefined): the activation factor is 0.984 and the activity change, negative = activation was 1.65% (inactive).
For `FC(F)(F)c1cccc(NC(=S)NCC2COc3ccccc3O2)c1` (centres undefined), the activation factor is 1.43 and the activity change, negative = activation is -42.8% (inactive).
For the molecule `COc1cccc(OC)c1C(=O)Nc1cccc(C(C)=O)c1`, the activation factor was 0.983 and the activity change, negative = activation is 1.65% (inactive).
Turning to `Cc1cc(NC(=O)CCC(=O)N(Cc2ccco2)C(C)(C)C(=O)NC2CCCCC2)no1`, the activation factor came to 1.05 and the activity change, negative = activation is -5.25% (inactive).
For the molecule `Cc1cccc(C2=NN(c3ccccc3)[C@@H](C(=O)N3CCOC3=O)[C@@H]2c2ccccc2)c1`, the activation factor is 0.97 and the activity change, negative = activation is 3% (inactive).
With `O=C(NCCCCc1ccccc1)NC[C@@H]1CC[C@@H](Cc2ccc(-c3ccccc3)cc2)O1`, the activation factor is 4.44 and the activity change, negative = activation is -344% (active).
The corresponding values for `O=C(NCCc1ccc(Cl)cc1)Nc1cccc(Cl)c1` are 1.92 and -92.5% (inactive).
The corresponding values for `COc1cc(NC(=O)NC2Cc3ccccc3C2)cc(OC)c1` are 2.69 and -169% (active).
The corresponding values for `CC(Sc1nnc(-c2ccco2)o1)C(=O)Nc1ccc(OC(F)F)cc1` (centres undefined) are 0.893 and 10.7% (inactive).
As to `COc1ccc(C2=NOC(Cn3nc(-c4ccccc4)cc3C(=O)NCc3cccc(Br)c3)C2)cc1` (centres undefined), the activation factor was determined as 2.12 and the activity change, negative = activation is -112% (active).
The corresponding values for `Cc1ccc2[nH]c3c(N4CCN(Cc5ccccc5)CC4)ncnc3c2c1` are 1.25 and -24.6% (inactive).
Take `Cc1ccc(S(=O)(=O)N(C)C)cc1NC(=S)NC(C)CCCC(C)C` (centres undefined): the activation factor turned out to be 1.26 and the activity change, negative = activation was -26.2% (inactive).
`C=CCn1c(SCC(=O)Nc2cc(C)ccc2OC)nnc1-c1ccco1`: the activation factor is 1.07 and the activity change, negative = activation is -7.4% (inactive).
The corresponding values for `COc1ccc(C(c2nnnn2Cc2cccs2)N2CCN(c3ccc(F)cc3)CC2)cc1OC` (centres undefined) are 0.985 and 1.5% (inactive).
The corresponding values for `O=C(Nc1cccnc1)Nc1cc(Cl)cc(Cl)c1` are 1.69 and -68.7% (inactive).
The corresponding values for `Cc1ccc(NC(=O)C2CC(=O)n3c(nc4ccccc43)N2)cc1Cl` (centres undefined) are 2.25 and -125% (active).
In the case of `Cc1ccc(NC(=S)NC2CCSc3ccccc32)cc1` (centres undefined), the activation factor was determined as 1.37 and the activity change, negative = activation was -36.6% (inactive).
The corresponding values for `OC[C@@H]1[C@@H](c2ccccc2)C(c2ccc(F)cc2)=NN1c1ccccc1` are 1.65 and -64.5% (inactive).
The corresponding values for `COc1ccc(NC(=O)Nc2ccc3c(c2)C(=O)N([C@H](C)CO)C[C@H](C)[C@@H](CN(C)C(=O)Nc2ccc4c(c2)OCO4)O3)cc1` are 1.63 and -62.9% (inactive).
The corresponding values for `CCNC(=O)COc1cc(C)c(Cl)c(C)c1` are 1 and -0.4% (inactive).
As to `Cc1ccc(NCc2nnc(SCC(=O)N3CCCc4ccccc43)o2)c(C)c1`, the activation factor turned out to be 1.02 and the activity change, negative = activation is -2.3% (inactive).
The corresponding values for `OC[C@@H]1[C@@H](c2ccc(Cl)cc2)C(c2cccc(Cl)c2)=NN1c1ccccc1` are 2.2 and -120% (active).
The corresponding values for `O=C(N/C=C/c1ccccc1)Nc1ccc(Cl)cc1` are 2.71 and -171% (active).
The corresponding values for `CCC(=O)N1c2ccccc2NC2=C(C(=O)CCC2)C1c1ccc(N(C)C)cc1` (centres undefined) are 1.18 and -18.3% (inactive).
Turning to `CNC(=O)/C(C#N)=C/c1ccc(-c2ccc(OC)cc2[N+](=O)[O-])o1`, the activation factor is 0.891 and the activity change, negative = activation is 10.9% (inactive).
The corresponding values for `CSc1ccccc1NC(=O)Nc1ccc(F)c(Cl)c1` are 1.83 and -83.2% (inactive).
The corresponding values for `Cc1cc(C)cc(NC(=O)CCc2nc3ccccc3[nH]2)c1` are 1.04 and -3.9% (inactive).
The corresponding values for `O=C(CNC1CCCCCC1)Nc1ccccc1N1CCCCC1` are 1.04 and -3.7% (inactive).
For `COc1ccc(S(=O)(=O)N2CCC(C(=O)Nc3cccc(Cl)c3)CC2)cc1OC`, the activation factor was found to be 1.62 and the activity change, negative = activation is -61.7% (inactive).
The corresponding values for `COC(=O)c1ccc(NC(=O)Nc2cccc(F)c2)cc1` are 1.97 and -97.4% (active).
The corresponding values for `Cn1nc(OC(=O)Nc2cccc(Cl)c2)cc1C(F)(F)F` are 2.51 and -151% (active).
Regarding `COc1ccc(NC(=S)NCC2CCCO2)c(OC)c1` (centres undefined), the activation factor was found to be 0.95 and the activity change, negative = activation is 4.95% (inactive).
For the molecule `COC(=O)C[C@H](NC(=O)Cn1cnc2c(NCc3ccccc3)ncnc21)C(=O)OC`, the activation factor worked out at 0.97 and the activity change, negative = activation is 2.95% (inactive).
The corresponding values for `O=C(c1ccc(F)cc1)N1CCN(Cc2ccccc2Br)CC1` are 0.984 and 1.55% (inactive).
Take `COC(=O)c1c(NC(=O)c2ccccc2)sc(Cc2ccccc2)c1C`: the activation factor is 1 and the activity change, negative = activation is -0.05% (inactive).
As to `Cc1ccc(CNC(=O)/C(C#N)=C\c2ccc(N(C)C)cc2)cc1`, the activation factor was found to be 0.817 and the activity change, negative = activation is 18.4% (inactive).
The corresponding values for `C[C@H]1CN([C@@H](C)CO)C(=O)c2cc(NC(=O)Nc3cccc4ccccc34)ccc2O[C@@H]1CN(C)Cc1ccc(-c2ccccc2)cc1` are 2.14 and -114% (active).
The corresponding values for `Cc1onc(-c2ccccc2)c1NC(=O)Nc1ccc(OC(F)F)cc1` are 1.48 and -47.9% (inactive).
